Data on 40 molecules can be found in PubChem BioAssay (NCI).

Compounds without any hit were thinned out: in the full panel of roughly 79,000, 15% have a hit. Values without a mark were called inactive. Active and inactive are the calls of the source. Cut-off read from the data, not from the text of the source: active = growth inhibition above about 70%; inactive = the rest.

The first assay can be described thus: NCI Yeast Anticancer Drug Screen. Data for the cln2 rad14 strain (AID 165).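 Note: 0% = growth equal to vehicle treated cultures.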 As to conditions: S. cerevisiae cln2 rad14 strain, at 50.0 µM, active compounds read high. In outline:
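Readout is yeast growth inhibition versus vehicle-treated controls, using a strain with cln2 and rad14 alterations exposed to compound.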
With `CC1(CCOCc2ccccc2)NC(=O)N(CCC#N)C1=O` (stereo not given), the growth inhibition is -10.2%.

Consider `CC(C)CC(O)CC(C)C`, for which the growth inhibition was 28.4%.

In the case of `CC1(C)CC2=C(Sc3ccccc3N2)C(=O)C1C(=O)C(=O)Nc1cc(Cl)ccc1Cl` (stereo not given), the growth inhibition is -28.3%.

With `Brc1cc2c(cc1CC1CCCCO1)OCO2` (stereo not given), the growth inhibition is -61.9%.

Consider `COc1ncc(/C=C2\OC(=O)c3ccccc32)c(OC)n1`, for which the growth inhibition was 2.6%.

For the molecule `CCCCOCCOCCOC(=O)C(C)O` (stereo not given), the growth inhibition is 5.1%.

With `Cn1c(-c2ccccc2)cc(=O)cc1-c1ccccc1`, the growth inhibition is -1.25%.

As for `COc1cc(/C=N\N=C(/C)c2ccc(C)cc2C)cc(OC)c1OC`, the growth inhibition is 22.9%.

Turning to `CNN=C(C)C`, the growth inhibition is -4.8%.

Regarding `CC(N)C(C)(C)O` (stereo not given), the growth inhibition is -12.8%.

With `OC(c1ccccc1)(c1ccccc1)c1ccccc1CNc1ccccc1`, the growth inhibition is 8%.

For the molecule `O=C(O)/C(=C\c1ccncc1)c1cccc2ccccc12`, the growth inhibition was -24.9%.

In the case of `CC(=O)OCC(OC(C)=O)C(OC1OC(COC(C)=O)C(OC(C)=O)C(OC(C)=O)C1OC(C)=O)C(OC(C)=O)c1cnn(-c2ccccc2)n1` (stereo not given), the growth inhibition was -19.4%.

With `Cc1cccc(C)c1/[N+]([O-])=C/c1cccc([N+](=O)[O-])c1`, the growth inhibition is -29.4%.

As to `CCCC(O)C(C)C(C)O` (stereo not given), the growth inhibition was 25.1%.

`Nc1ccc(S(=O)(=O)Nc2nccs2)cc1`: the growth inhibition was 6.05%.

On to `COc1ccc(C2c3cc4c(cc3OC(C)(OC)C2C)OCO4)cc1` (stereo not given), for which the growth inhibition is -14.8%.

`COc1ccc(OC)c(NC(=O)Nc2ccc(I)cc2)c1`: the growth inhibition was 15.1%.

For `COc1cccc(/C=N\c2nc(-c3ccccc3Cl)cs2)c1O`, the growth inhibition was 21.9%.

Take `COc1ccc(N2C(=O)c3c(C)ccc(C)c3C2=O)cc1`: the growth inhibition was -0.5%.

In the case of `CS(=O)(=O)OCC1NC(=O)C(COS(C)(=O)=O)NC1=O` (stereo not given), the growth inhibition was 2%.

For the molecule `COC(=O)/C(=N\O)C(C(=O)C=C(C)C)C(=O)C(=O)Nc1ccccc1C` (stereo not given), the growth inhibition is 7.4%.

Regarding `COc1cc2c(cc1O)C(=O)CCCC2`, the growth inhibition is -2.25%.

Consider `COc1ccc(-c2cc(-c3ccccc3)n(C3OC(COC(C)=O)C(OC(C)=O)C(OC(C)=O)C3OC(C)=O)c(=S)c2C#N)cc1` (stereo not given), for which the growth inhibition is -25.4%.

For `CCOC(=O)c1n[nH]c(=S)[nH]c1=O`, the growth inhibition is -16.9%.

Consider `O=[N+]([O-])c1ccc(/C=N\NC(=S)Nc2ccc3cn[nH]c3c2)cc1`, for which the growth inhibition is -1.7%.

`N=C(N)c1ccc(NC(=O)c2ccc(C(=O)Nc3ccc(C(=N)N)cc3)c(N)c2)cc1`: the growth inhibition was -7.85%.

`O=C(CC(=O)N1N=C(N(c2ccccc2)c2ccccc2)CC1c1ccccc1)Nc1ccccc1` (stereo not given): the growth inhibition is 8.3%.

`Cc1ccc2[nH]c(=S)n(CCc3ccccc3)c(=O)c2c1`: the growth inhibition was 6.85%.

Regarding `CCOc1ccc(N=Nc2c(O)n(-c3ccc(Br)cc3)c(=S)n(-c3ccc(OC)cc3)c2=O)cc1`, the growth inhibition is -24.4%.

As to `CCCCCCC#CC(=O)OCCCC`, the growth inhibition was -20%.

In the case of `Clc1cccc2[nH]ccc12`, the growth inhibition was -10.2%.

Regarding `COc1ccc(C(=O)N/N=C/c2c(C)n(C)n(-c3ccccc3)c2=O)cc1`, the growth inhibition was -6.45%.

As for `O/N=C(\CC(O)(C(F)(F)F)C(F)(F)F)c1cccs1`, the growth inhibition was 87.5% (active).

`Cc1cc2c3c(c1)CCCN3CCC2`: the growth inhibition was -30.9%.

Take `CCC1(C#N)OC1C` (stereo not given): the growth inhibition was 10.8%.

For `CCCC(=O)Nc1ccccc1OC`, the growth inhibition is 11.9%.

With `C(CCN1CN(CCCCN2CCOCC2)CN(CCCCN2CCOCC2)C1)CN1CCOCC1`, the growth inhibition is -5.5%.

As for `C/C(CC(=O)Nc1ccc(Cl)cc1)=N\NC(N)=S`, the growth inhibition is 20.4%.

As to `CCCCCCC(C#N)(CCN(C)C)c1ccccc1` (stereo not given), the growth inhibition was -8%.

The next assay is described as follows: NCI Yeast Anticancer Drug Screen. Data for the bub3 strain (AID 167). The note with it: S. cerevisiae bub3 mutant strain, at 50.0 µM, active compounds read high. In outline: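 Mutant yeast screening strain plus compound; vehicle-treated cultures serve as the 0% inhibition reference.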
With `CC1(CCOCc2ccccc2)NC(=O)N(CCC#N)C1=O` (stereo not given), the growth inhibition is 2.55%.

On to `CC(C)CC(O)CC(C)C`, for which the growth inhibition was -15.3%.

With `CC1(C)CC2=C(Sc3ccccc3N2)C(=O)C1C(=O)C(=O)Nc1cc(Cl)ccc1Cl` (stereo not given), the growth inhibition is -0.25%.

Take `Brc1cc2c(cc1CC1CCCCO1)OCO2` (stereo not given): the growth inhibition was -4.9%.

With `COc1ncc(/C=C2\OC(=O)c3ccccc32)c(OC)n1`, the growth inhibition was 6.05%.

In the case of `CCCCOCCOCCOC(=O)C(C)O` (stereo not given), the growth inhibition was -7.25%.

Regarding `Cn1c(-c2ccccc2)cc(=O)cc1-c1ccccc1`, the growth inhibition is -4.45%.

On to `COc1cc(/C=N\N=C(/C)c2ccc(C)cc2C)cc(OC)c1OC`, for which the growth inhibition was 24.9%.

For `CNN=C(C)C`, the growth inhibition was 2.5%.

With `CC(N)C(C)(C)O` (stereo not given), the growth inhibition is 6.2%.

In the case of `OC(c1ccccc1)(c1ccccc1)c1ccccc1CNc1ccccc1`, the growth inhibition is 19.8%.

For the molecule `O=C(O)/C(=C\c1ccncc1)c1cccc2ccccc12`, the growth inhibition was -32%.

Turning to `CC(=O)OCC(OC(C)=O)C(OC1OC(COC(C)=O)C(OC(C)=O)C(OC(C)=O)C1OC(C)=O)C(OC(C)=O)c1cnn(-c2ccccc2)n1` (stereo not given), the growth inhibition is -2.65%.

Turning to `Cc1cccc(C)c1/[N+]([O-])=C/c1cccc([N+](=O)[O-])c1`, the growth inhibition is 10%.

With `CCCC(O)C(C)C(C)O` (stereo not given), the growth inhibition is -2.15%.

Regarding `Nc1ccc(S(=O)(=O)Nc2nccs2)cc1`, the growth inhibition is -1.85%.

In the case of `COc1ccc(C2c3cc4c(cc3OC(C)(OC)C2C)OCO4)cc1` (stereo not given), the growth inhibition was 19.8%.

In the case of `COc1ccc(OC)c(NC(=O)Nc2ccc(I)cc2)c1`, the growth inhibition was 52.9%.

Consider `COc1cccc(/C=N\c2nc(-c3ccccc3Cl)cs2)c1O`, for which the growth inhibition is 39.6%.

With `COc1ccc(N2C(=O)c3c(C)ccc(C)c3C2=O)cc1`, the growth inhibition is -3.5%.

Turning to `CS(=O)(=O)OCC1NC(=O)C(COS(C)(=O)=O)NC1=O` (stereo not given), the growth inhibition was -0.65%.

Take `COC(=O)/C(=N\O)C(C(=O)C=C(C)C)C(=O)C(=O)Nc1ccccc1C` (stereo not given): the growth inhibition is -14.1%.

On to `COc1cc2c(cc1O)C(=O)CCCC2`, for which the growth inhibition was 14.1%.

Turning to `COc1ccc(-c2cc(-c3ccccc3)n(C3OC(COC(C)=O)C(OC(C)=O)C(OC(C)=O)C3OC(C)=O)c(=S)c2C#N)cc1` (stereo not given), the growth inhibition was 26.5%.

With `CCOC(=O)c1n[nH]c(=S)[nH]c1=O`, the growth inhibition was 11.7%.

Turning to `O=[N+]([O-])c1ccc(/C=N\NC(=S)Nc2ccc3cn[nH]c3c2)cc1`, the growth inhibition was 17.4%.

Take `N=C(N)c1ccc(NC(=O)c2ccc(C(=O)Nc3ccc(C(=N)N)cc3)c(N)c2)cc1`: the growth inhibition is -1.95%.

Consider `O=C(CC(=O)N1N=C(N(c2ccccc2)c2ccccc2)CC1c1ccccc1)Nc1ccccc1` (stereo not given), for which the growth inhibition is -0.35%.

Take `Cc1ccc2[nH]c(=S)n(CCc3ccccc3)c(=O)c2c1`: the growth inhibition was 10.4%.

`CCOc1ccc(N=Nc2c(O)n(-c3ccc(Br)cc3)c(=S)n(-c3ccc(OC)cc3)c2=O)cc1`: the growth inhibition is 1.35%.

Turning to `CCCCCCC#CC(=O)OCCCC`, the growth inhibition was -21.5%.

Turning to `Clc1cccc2[nH]ccc12`, the growth inhibition is -11.3%.

In the case of `COc1ccc(C(=O)N/N=C/c2c(C)n(C)n(-c3ccccc3)c2=O)cc1`, the growth inhibition was -52.5%.

On to `O/N=C(\CC(O)(C(F)(F)F)C(F)(F)F)c1cccs1`, for which the growth inhibition was 75.8% (active).

With `Cc1cc2c3c(c1)CCCN3CCC2`, the growth inhibition was 3.1%.

With `CCC1(C#N)OC1C` (stereo not given), the growth inhibition was 5.15%.

With `CCCC(=O)Nc1ccccc1OC`, the growth inhibition was 24.4%.

Consider `C(CCN1CN(CCCCN2CCOCC2)CN(CCCCN2CCOCC2)C1)CN1CCOCC1`, for which the growth inhibition is -1.75%.

For the molecule `C/C(CC(=O)Nc1ccc(Cl)cc1)=N\NC(N)=S`, the growth inhibition was -3.75%.

Take `CCCCCCC(C#N)(CCN(C)C)c1ccccc1` (stereo not given): the growth inhibition was 50.1%.
